Broadly, the AC50 is the concentration giving half of the maximal activity seen.

Inconclusive results are not listed. Activity calls are given as the source filed them. The calls were made as follows: active = hit-call score of the fitted dose curve at least 0.9, where 1 is the maximum; inconclusive = response in the unintended direction; inactive = score below 0.9.

The values that follow come from PubChem BioAssay (EPA / NIEHS).

Read-out in this assay: Cytochrome P450 2B6 (Homo sapiens) (UniProt P20813)
In words: CLD_CYP2B6_24hr: CellzDirect (CLD) Gene Expression Assay for xenobiotic metabolism (CYP2B6) at 24 hours (AID 2283686). How it is done:
CLD_24hr is a cell-based, multiplexed-readout assay that uses hepatocyte, a human liver primary cell, with measurements taken at 24 hours after chemical dosing in a 96-well plate.CLD_CYP2B6_24hr is one of 16 assay component(s) measured or calculated from the CLD_24hr assay. It is designed to make measurements of mRNA induction, a form of inducible reporter, as detected with chemiluminescence signals by Quantitative Nuclease Protection Assay (qNPA) technology.Data from the assay component CLD_CYP2B6_24hr was analyzed at the endpoint, CLD_CYP2B6_24hr, in the positive analysis fitting direction relative to DMSO as the negative control and baseline of activity. Using a type of inducible reporter, gain-of-signal activity can be used to understand changes in the reporter gene as they relate to the gene CYP2B6. Furthermore, this assay endpoint can be referred to as a primary readout. To generalize the intended target to other relatable targets, this assay endpoint is annotated to the cyp intended target family, where subfamily is xenobiotic metabolism.
Human hepatocyte cultures were treated daily for two consecutive days with fresh dosing solutions containing appropriate concentrations of the 320 ToxCast chemicals (chemical identities were blinded to CellzDirect and other ToxCast collaborators), vehicle control (0.2% DMSO), and positive control inducers as summarized in Table 1. Due to the large number of treatment groups and chemicals examined, the ToxCast chemicals were divided into two groups (spanning two independent cultures of hepatocytes from separate donor preparations (Hu778: ToxCast plates 1 and 2; Hu776: ToxCast plates 3 and 4). Each preparation of human hepatocyte cultures was treated with respective vehicle control, medium only control, set of six positive controls/reference chemicals for the five hepatic receptor pathways, and a subset of eight of the ToxCast chemicals (indoxacarb, pyrithiobac-sodium, norflurazon, cyhalofop-butyl, methomyl, thiram, acetochlor, and propiconazole). These replicate data, coupled with internal replicates designed within the blinded ToxCast chemical library, provided additional data to evaluate interindividual differences between hepatocyte preparations and their potential impact on chemical profiles.Cell morphology and integrity were evaluated using phase-contrast microscopy as an indicator of hepatocyte cell health (Tyson & Green, 1987). Cultures for each treatment group (i.e., media, vehicle [0.2% DMSO], positive control inducers [multiple concentrations], and the ToxCast chemicals [multiple concentrations]) were observed and cell morphology was assessed relative to vehicle control cultures at each harvest time point (0, 6, 24, or 48 h). […] Images were evaluated at the conclusion of the study to assess changes in cell integrity and account for the effects of chemical exposure on uncharacteristic changes in concentration-dependent gene expression profiles. The results from these determinations of apparent cytotoxicity were annotated (yes/no) alongside the corresponding qNPA data for reference.At the conclusion of each treatment period, hepatocyte cultures (96-well) were washed with 1 volume of HBSS, lysed by addition of 25 ul ArrayPlate lysis buffer (HTG, Tucson, AZ), and 70 ul/well of Denaturation Oil, denatured by incubation at 95C for 10 min, and frozen at approximately -70C until analysis by nuclease protection assay (qNPA) (Roberts et al., 2007). For qNPA analysis, cell lysates were thawed at 50C for approximately 30 min, qNPA probes were added, and samples were incubated at 95C for 10 min to begin the detection process by denaturing the target RNA, dissociating the duplexes and secondary structure hybridization. At the conclusion of the hybridization period, S1 nuclease reagent was added to each sample to digest all nonprotected nucleotides at 50C for 60-90 min. […]
As to `COP(=S)(OC)Oc1ccc([N+](=O)[O-])c(C)c1`, the AC50 was 0.692 µM (active).

Regarding `CS(=O)(=O)c1cc(C(F)(F)F)ccc1C(=O)c1cnoc1C1CC1`, the half-maximal activity concentration (AC50) was 6.01 µM (active).

As for `Cc1ccc(N=CN(C)C=Nc2ccc(C)cc2C)c(C)c1`, the outcome was inactive.

Turning to `CCCCC(C#N)(Cn1cncn1)c1ccc(Cl)cc1` (stereo not given), the AC50 was 9.62 µM (active).

Turning to `CC1(C)C(C(=O)OC(C#N)c2cccc(Oc3ccccc3)c2)C1(C)C` (stereo not given), the AC50 was 4.44 µM (active).

As for `COP(=S)(OC)SCn1nnc2ccccc2c1=O`, the AC50 was 4.46 µM (active).

With `O=C(Nc1ccccc1-c1ccc(Cl)cc1)c1cccnc1Cl`, the AC50 was 0.427 µM (active).

As to `CCSC(=O)N1CCCCCC1`, the AC50 is 0.302 µM (active).

`Nc1c(Cl)c(F)nc(OCC(=O)O)c1Cl`: the outcome was inactive.

Take `O=C(O)c1c(Cl)ccc2cc(Cl)cnc12`: the call was inactive.

Regarding `CSC(=O)c1c(C(F)F)nc(C(F)(F)F)c(C(=O)SC)c1CC(C)C`, the AC50 is 1.22 µM (active).

For the molecule `Clc1nc(Cl)nc(Nc2ccccc2Cl)n1`, the result was inactive.

In the case of `CCCCC(O)(Cn1cncn1)c1ccc(Cl)cc1Cl` (stereo not given), the AC50 was 1.9 µM (active).

Take `CCCC(=NOCC)C1=C(O)CC(CC(C)SCC)CC1=O` (stereo not given): the AC50 is 28.9 µM (active).

With `Cc1cc(C)nc(Nc2ccccc2)n1`, the AC50 was 1.9 µM (active).

Regarding `CC(C)Nc1nc(Cl)nc(NC(C)C)n1`, the AC50 was 3.26 µM (active).

Take `CCOP(=S)(OCC)Oc1nc(Cl)n(C(C)C)n1`: the concentration at half-maximal activity (AC50) is 0.383 µM (active).

Take `O=c1n(Cl)c(=O)n(Cl)c(=O)n1Cl`: the outcome was inactive.

In the case of `Cc1cnc(C2=NC(C)(C(C)C)C(=O)N2)c(C(=O)O)c1` (stereo not given), the call was inactive.

`CC(C)N1C(=O)N(c2ccccc2)CSC1=NC(C)(C)C`: the AC50 is 4.23 µM (active).

On to `COC(=O)NS(=O)(=O)c1ccc(N)cc1`, for which the outcome was inactive.

For the molecule `CCOC(=O)C(C)OC(=O)c1cc(Oc2ccc(C(F)(F)F)cc2Cl)ccc1[N+](=O)[O-]` (stereo not given), the AC50 was 10.3 µM (active).

Consider `O=P(O)(O)CCCl`, for which the molecule was called inactive.

`CC(C)N1C(=O)c2ccccc2NS1(=O)=O`: the molecule was classed as inactive.

As to `N#Cc1c[nH]cc1-c1cccc2c1OC(F)(F)O2`, the AC50 is 3.97 µM (active).

In the case of `CNC(=O)N(C)c1nnc(C(C)(C)C)s1`, the call was inactive.

Regarding `N#CN=C1SCCN1Cc1ccc(Cl)nc1`, the AC50 is 11.6 µM (active).

Turning to `CCN(CC)c1nc(C)cc(OP(=S)(OC)OC)n1`, the AC50 is 0.902 µM (active).

`Cc1c(COC(=O)[C@@H]2[C@H](/C=C(\Cl)C(F)(F)F)C2(C)C)cccc1-c1ccccc1`: the AC50 is 4.37 µM (active).

In the case of `Cc1nc(N(C)C)nc(OC(=O)N(C)C)c1C`, the half-maximal activity concentration (AC50) was 4.29 µM (active).

For the molecule `C=CCOC(=O)C(C)(C)OC(=O)c1cc(-n2c(=O)cc(C(F)(F)F)n(C)c2=O)ccc1Cl`, the AC50 is 0.173 µM (active).

`CCOc1cc(C(C)(C)C)ccc1C1COC(c2c(F)cccc2F)=N1` (stereo not given): the AC50 was 1.9 µM (active).

`COCC(=O)N(c1c(C)cccc1C)C(C)C(=O)OC` (stereo not given): the AC50 was 4.09 µM (active).

With `CCC(C)n1c(=O)[nH]c(C)c(Br)c1=O` (stereo not given), the AC50 was 1.56 µM (active).

On to `CC1(C)CCC(=Cc2ccc(Cl)cc2)C1(O)Cn1cncn1` (stereo not given), for which the AC50 is 3.58 µM (active).

For the molecule `COP(=O)(OC)O/C(C)=C/C(=O)N(C)C`, the outcome was inactive.

In the case of `CCOP(=O)(OCC)Oc1nc(Cl)c(Cl)cc1Cl`, the AC50 is 0.405 µM (active).

With `Clc1cccc(C(Cl)(Cl)Cl)n1`, the AC50 is 0.325 µM (active).

As for `CC(C)NC(=O)N1CC(=O)N(c2cc(Cl)cc(Cl)c2)C1=O`, the AC50 was 10.4 µM (active).

With `CN=C=S`, the call was inactive.
